Assay outcomes deposited in PubChem by Broad Institute.
CSC inhib: blocks cancer stem cells; cancer stem cell-like cells viability, luminescence; inhibition, % at 7.5 µM; hit rate 1.1% among 300,000; AID 2717; in the data active = inhibition above about 75%; inconclusive = no clear call, values can overlap the other calls; tested in HMLE shEcad cells
PfHsp90 set2: inhibits growth of yeast expressing Plasmodium falciparum Hsp90 | inhibition, % at 9.4 µM | AID 504621 | S. cerevisiae expressing PfHsp90, BacTiter-Glo ATP, 48 h; yeast lacking PDR1 and PDR3 efflux regulators | hit rate 0.32% among 310,000;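 active = every replicate shows inhibition above about 80%, whatever the replicate mean, limit read from the data; inconclusive = mean inhibition reaches the set limit but some replicate falls short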
Shn3 inh set2: inhibitors of Schnurri-3 3'UTR reporter in osteoblasts; hit rate 0.52% among 360,000; Clone20 osteoblast Shn3 3'UTR firefly luciferase, 24 h; inhibition, % at 12.5 µM;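 active = mean inhibition of at least 75% with every replicate also reaching 75%; inconclusive = mean inhibition at least 75% but some replicate below; inactive = mean inhibition below 75%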
Calb FLC: C. albicans growth modulation with fluconazole | C. albicans CaCi-2 (fluconazole-resistant clinical isolate) + fluconazole, Alamar Blue growth, 48 h | growth inhibition, % (concentration not given with the values) | hit rate 0.57% among 300,000 | AID 1979;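 active = growth inhibition above about 58% in most replicates, limit read from the data, passing the limit was not always enough; inconclusive = exactly half the replicates above a set limit; inactive = most replicates below a set limit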;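 also: all wells also contain fluconazole at 8 µg/ml as a sub-toxic cotreatment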
Beta apoptosis: blocks beta cell apoptosis | INS-1E cytokine-induced death, ATP luminescence, 48 h; percent of positive-control rescue, neutral wells zero | protection from apoptosis, % (test concentration not listed) | hit rate 0.8% among 300,000 | AID 435005;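 active = Every replicate reaches about 75%, or at least half do and their mean reaches it too, limit read from the data; inconclusive = At least half of replicates reach the limit but their mean does not; inactive = Under half of replicates reach the limit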;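 also: higher means more ATP so stronger rescue from cytokine killing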
Large screens that a line does not name were inactive. An excerpt weighted towards active compounds, which were near 2.2% of everything screened.

COc1ccc(-c2sc3ccc(OC)cc3c2-c2ccc(OC)nc2)cc1	none (no result: PfHsp90 set2, Calb FLC)
COc1ccc(-c2cc(=O)n(-c3nc4ccccc4[nH]3)[nH]2)cc1	CSC inhib 104.4
c1csc(CCNc2ncnc3sc4c(c23)CCC4)c1	Shn3 inh set2 88 (no result: Beta apoptosis)
COc1cc(C(=O)NC(=S)NNC(=O)c2cnccn2)cc(OC)c1OC	Shn3 inh set2 89, Beta apoptosis 82
COC(=O)C1CN(C(=O)C(C)Oc2ccccc2Cl)c2ccccc2O1 (stereo not given)	none
CC(=O)c1cccc(NC(=O)NC2CCCCCCC2)c1	none
CC(=O)Nc1ccc2c(c1)Cc1cc(N3C(=O)C=CC3=O)ccc1-2	PfHsp90 set2 116 (no result: CSC inhib, Calb FLC, Beta apoptosis)
O=C(Nc1cc(Cl)ccc1C(=O)O)c1ccc(CN2C(=O)c3ccccc3C2=O)cc1	none
C=CCC1NS(=O)(=O)O[C@H](CCCC)[C@@H]1O (stereo not given in full)	none (no result: Beta apoptosis)
CCn1nnnc1NC(=O)c1cc(Cl)c(OC)c(Cl)c1	Calb FLC 76.0
Oc1ccc(Nc2nc(-c3ccccc3F)nc3ccccc23)cc1	none
COc1ccccc1/C=N/NC(=O)C(=O)Nc1ccccc1OC(F)(F)C(F)F	none
CN(c1ccccc1)c1nccc(=O)[nH]1	none
COC(=O)c1sc2nc(N3CCCCC3)c3c(c2c1N)CCCC3	CSC inhib 84.5
Cc1ccc(Nc2nc(N)c([N+](=O)[O-])c(NCc3ccco3)n2)cc1C	CSC inhib 84.0
CC(C)(C)OC(=O)NCc1ccc(NC(=O)c2nc[nH]c2C(=O)NCCCCNC(=O)c2[nH]cnc2C(=O)Nc2ccc(CNC(=O)OC(C)(C)C)cc2)cc1	CSC inhib 120 (no result: Calb FLC)
CC1(C(=O)O)CCCN(C(=O)c2cccnc2Oc2ccccc2)C1 (stereo not given)	none (no result: CSC inhib, PfHsp90 set2, Calb FLC, Beta apoptosis)
CSCCC(NS(=O)(=O)c1ccccc1F)C(=O)NCc1ccncc1 (stereo not given)	none (no result: Beta apoptosis)
CCO[C@H]1OC(C(=O)N2CCN(Cc3ccc4c(c3)OCO4)CC2)=C[C@@H](c2csc3ccccc23)[C@@H]1CCCO	Beta apoptosis 85.2
CCOC(=O)C1C(C(=O)OC)=C(C(=O)OC)c2ccccc2N1S(=O)(=O)C(F)(F)F (stereo not given)	none (no result: CSC inhib, Calb FLC, Beta apoptosis)
CC(=O)Nc1ccc2c(c1)Cc1ccc(Cl)cc1-2	none (no result: CSC inhib, Calb FLC, Beta apoptosis)
Cc1ccc2c(c1)c1ccc3c(c1n2C)C(=O)C=CC3=O	PfHsp90 set2 inconclusive, Shn3 inh set2 94.7 (no result: CSC inhib, Calb FLC, Beta apoptosis)
O=C(O)C1C(c2ccccc2)C(C(=O)Oc2ccccc2)C1c1ccccc1 (stereo not given)	none (no result: Beta apoptosis)
COc1ccc(-n2nc(C(=O)NCC(=O)N3CCN(c4ccc(F)cc4)CC3)c3ccccc3c2=O)c(OC)c1	Calb FLC 98.9
CCOC(=O)C1CCCN(c2cc(C)nc3cc(-c4ccc(F)cc4)nn23)C1 (stereo not given)	Calb FLC 104
CC1C(=O)N(Cc2cn(CCC3OCCCO3)nn2)CCS(=O)(=O)N1Cc1ccc(-c2ccc(F)cc2)cc1 (stereo not given)	none (no result: CSC inhib, PfHsp90 set2, Calb FLC, Beta apoptosis)
CCC(C)Sc1cc(-c2nc3ccccn3c2NC2CCCCC2)ccc1OC (stereo not given)	CSC inhib 126
CC(C)(C)c1ccc(-c2nc(C#N)c(NCCCn3ccnc3)o2)cc1	CSC inhib 88.0
CCN(CC)C(=O)Cn1cc(SCC(=O)NC2CCCCC2)c2ccccc21	none (no result: CSC inhib, PfHsp90 set2, Calb FLC, Beta apoptosis)
O=C1C(Cl)=C(NCc2cccnc2)C(=O)c2ccccc21	Beta apoptosis 83.6
CCc1ccc(N2CC(C(=O)Nc3ccc4c(c3)OCCO4)CC2=O)cc1 (stereo not given)	none
COc1cccc(OCCn2cc(C(=O)c3ccco3)c3ccccc32)c1	none
COc1ccc(-c2csc(NC(=S)NC(=O)/C=C/c3ccco3)n2)cc1OC	CSC inhib 79
Cc1ccc(-n2ncc3c2CCCC3NC(=O)c2ccccc2N2CCOCC2)cc1C (stereo not given)	PfHsp90 set2 114
COCCNC(=O)CN1C(=O)/C(=C/c2ccccc2)Oc2ccc(C(C)(C)C)cc21	none
c1ccc(-c2nc3nonc3nc2-c2ccccc2)cc1	Beta apoptosis 135
CCc1nnc(NC(=O)COc2ccc(N(C)S(=O)(=O)c3ccc(C)cc3)cc2)s1	none (no result: CSC inhib, Beta apoptosis)
O=C(N/N=C/c1c(O)ccc2ccccc12)c1ccc(CO)nc1	CSC inhib 87.1 (no result: Beta apoptosis)
CCCOC(=O)c1ccc(Oc2cn[nH]c2-c2ccc(O)cc2O)cc1	none
CCc1c(C2(O)CCCCC2)[nH]c2c(C(=O)OC)cc(Cl)cc12	CSC inhib 105
Cc1ccc(CNC(=O)c2ccc3c(=O)c(O)c(-c4ccc(C)cc4)[nH]c3c2)cc1	Shn3 inh set2 87
CC1(C)Cc2c(sc3nc(-c4ccccc4)n(N)c(=O)c23)CO1	none
O=C(Nc1nc(-c2ccccn2)cs1)c1ccc(S(=O)(=O)N2CCCCC2)cc1	CSC inhib 99, Beta apoptosis 83 (no result: PfHsp90 set2, Shn3 inh set2)
CCC1(C)Cc2c(sc3nc(SC)n(Cc4ccccc4)c(=O)c23)CO1 (stereo not given)	CSC inhib 96
COc1ccc(CNC(=O)CCc2ccc(S(=O)(=O)N3CCCCCC3)cc2)cc1OC	none (no result: CSC inhib, Calb FLC, Beta apoptosis)
Cc1ccc(S(=O)(=O)N(C)c2ccc(OCC(=O)Nc3nnc(C4CC4)s3)cc2)cc1	Calb FLC 63 (no result: CSC inhib, Beta apoptosis)
CCCCN1C(=O)C(CC(=O)NCCCCc2ccccc2)CC(C(=O)N(C)C)=C1C (stereo not given)	none (no result: CSC inhib, PfHsp90 set2, Calb FLC, Beta apoptosis)
CC(=O)CSc1nnc(-c2ccco2)n1-c1ccccc1	none
COC(=O)C1=C(C)OC(N)=C(C#N)C1c1ccccc1 (stereo not given)	none
N#C/C(=C/c1ccc(N2CCOCC2)o1)c1ccc(Cl)cc1	Shn3 inh set2 91
CN(C1=C(N2CCCCC2)C(=O)c2ccccc2C1=O)c1ccccc1	none (no result: CSC inhib, Beta apoptosis)
O=C(CSc1ccc(Cl)cc1)Nc1nnc(-c2ccco2)o1	Calb FLC 84
CCC(=O)NC(c1ccc(OC)c(OC)c1)c1cc(Cl)c2cccnc2c1O (stereo not given)	Shn3 inh set2 inconclusive (no result: CSC inhib, Beta apoptosis)
O=C(/C=C/c1ccc(S(=O)(=O)N2CCOCC2)cc1)NCc1ccccc1F	none (no result: Calb FLC)
Cc1cc(C(=O)CN2C(=O)C(=O)N(C3CCCC3)C2=O)c(C)n1CCc1ccc(F)cc1	none (no result: CSC inhib, Calb FLC, Beta apoptosis)
O=C(Cn1c(=S)[nH]c2ccccc2c1=O)NCCc1ccccc1	none
Cc1ccc(F)c(NC(=O)/C(C#N)=C(\O)c2ccc(C(C)(C)C)cc2)c1	CSC inhib 79
CCC(=O)NC(C)c1cc(Cl)c2cccnc2c1O (stereo not given)	Shn3 inh set2 91.1 (no result: Calb FLC)
COc1ccc(-c2sc3ccccc3c2-c2ccc(O)cc2)cc1	CSC inhib 107, PfHsp90 set2 inconclusive (no result: Calb FLC)
CN(C)P(=O)(Nc1cccc2ccccc12)Nc1cccc2ccccc12	Shn3 inh set2 88 (no result: Calb FLC)
